Measurements taken from PubChem BioAssay.
Records with an inconclusive call do not appear. Active and inactive are the calls of the source. Cut-off read from the data, not from the text of the source, unless noted: active = inhibition above about 80%; inactive = the rest.

Tests used:
[1] = growth inhibition of DIPG glioma cells, dose response, cell-based, SU-DIPG-XVII, MIPE5.0, CellTiter-Glo, qHTS (AID 1347060; cut-off not given, nearly all actives have AC50 up to about 26 µM); settings: SU-DIPG-XVII viability, CellTiter-Glo ATP luminescence
[2] = growth inhibition of DIPG glioma cells, dose response, cell-based, SU-DIPG-XIII, MIPE5.0, CellTiter-Glo, qHTS (AID 1347064; cut-off not given, nearly all actives have AC50 up to about 23 µM); settings: SU-DIPG-XIII viability, CellTiter-Glo ATP luminescence
[3] = viability loss in pontine glioma line – cell-based, SU-DIPG-XXV, MIPE5.0, CellTiter-Glo, qHTS, dose response (AID 1347065; cut-off not given, nearly all actives have AC50 up to about 26 µM;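 note: cells exposed to compound for 48 hours before ATP readout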); settings: CellTiter-Glo ATP luminescence
[4] = JHH-DIPG-1 glioma cell viability, MIPE5.0 library, CellTiter-Glo luminescence, qHTS (AID 1347067; cut-off not given, nearly all actives have AC50 up to about 26 µM;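 note: cells exposed to compound for 48 hours before readout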); settings: JHH-DIPG-1 glioma viability, CellTiter-Glo ATP luminescence
[5] = SU-DIPG-XXV glioma cell viability, MIPE5.0 library, qHTS (AID 1347068; cut-off not given, nearly all actives have IC50 up to about 30 µM)
[6] = LFS_MB_P medulloblastoma growth inhibition, cell-based, chromothripsis tumors, cisplatin or BGB combos (AID 1671449); settings: LFS_MB_P medulloblastoma cells;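 note: cells exposed for 96 hours; 0% = vehicle DMSO and 100% = killing by high DMSO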
[7] = HDN33 neuroblastoma growth inhibition, cell-based, chromothripsis tumors, cisplatin or BGB combos (AID 1671450); settings: HDN33 neuroblastoma cells, stronger effect = higher value;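 note: cells exposed to compound for four days; 0% = vehicle DMSO and 100% = cell killing by high DMSO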
[8] = ICB984 medulloblastoma cell growth inhibition, synergistic combos for chromothripsis tumors, cisplatin or BGB combos (AID 1671451; call rule not given here;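 note: cells exposed for 96 hours before readout; 0% = vehicle DMSO and 100% = killing by high DMSO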); settings: ICB984 medulloblastoma cells, drug combinations, stronger effect = higher value
[9] = LFS_MB_1R medulloblastoma cell growth inhibition, synergistic combos for chromothripsis tumors, cisplatin or BGB combos (AID 1671452); settings: LFS_MB_1R medulloblastoma cells, stronger effect = higher value;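 note: cells exposed for 96 hours before readout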
[10] = HTB85 osteosarcoma cell growth inhibition, synergistic combos for chromothripsis tumors, BGB or cisplatin IC20 combos (AID 1671453); settings: HTB85 osteosarcoma cells, drug combinations, stronger effect = higher value;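 note: cells exposed for 96 hours before readout; 0% = vehicle DMSO and 100% = high DMSO killing control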
[11] = CRL2098 osteosarcoma cell growth inhibition, synergistic combos for chromothripsis tumors, BGB or cisplatin IC20 combos (AID 1671454); settings: CRL2098 osteosarcoma cells, drug combinations, stronger effect = higher value;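 note: cells exposed for 96 h before readout; 0% = vehicle DMSO and 100% = killing by high DMSO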
[12] = HD-MB03 medulloblastoma cell growth inhibition, synergistic combos for chromothripsis tumors, BGB or cisplatin IC20 combos (AID 1671455; in the data active = inhibition above about 83%;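 note: 0% = vehicle DMSO and 100% = high DMSO as cytotoxic control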); settings: HD-MB03 medulloblastoma cells, stronger effect = higher value
[13] = UWB1.289 ovarian carcinoma cell growth inhibition, synergistic combos for chromothripsis tumors, BGB or cisplatin combos (AID 1671456); settings: UWB1.289 ovarian carcinoma cells, stronger effect = higher value;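 note: cells exposed to compound for four days; 0% = vehicle DMSO and 100% = killing by high DMSO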
[14] = MDA-MB-436 breast carcinoma cell growth inhibition, synergistic combos for chromothripsis tumors, BGB or cisplatin combos (AID 1671458; call rule not given here;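 note: cells exposed for 96 hours; 0% = vehicle DMSO and 100% = killing by high DMSO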); settings: MDA-MB-436 breast carcinoma growth inhibition, drug combinations, stronger effect = higher value
[15] = growth inhibition of BT084 medulloblastoma cells, cell-based, ICGC_MB145, cisplatin and BGB IC40 combos (AID 1671461); settings: drug combinations, stronger effect = higher value;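 note: cells exposed to drugs for 96 hours; 0% = vehicle DMSO and 100% = high DMSO full killing control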
[16] = growth inhibition of RCMB18 medulloblastoma cells, cell-based, cisplatin and BGB IC40 combos (AID 1671462); settings: stronger effect = higher value;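 note: cells exposed to compound for four days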
[17] = growth inhibition of CRL1545 osteosarcoma cells, cell-based, cisplatin and BGB IC20 combos (AID 1671464); settings: stronger effect = higher value;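 note: cells exposed to compound for 96 hours before readout; 0% = vehicle DMSO and 100% = high DMSO killing control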
[18] = measured here: combination with BGB IC40, at 0.05 µM
[19] = measured here: with BGB IC20 combination, at 0.5 µM
[20] = measured here: with cisplatin IC20 combination, at 0.5 µM
[21] = measured here: combination with cisplatin, at 0.5 µM

For C=C1[C@H](CO)[C@@H](O)C[C@@H]1n1cnc2c(=O)[nH]c(N)nc21, the outcome [1] was “inactive”, the outcome [2] was “inactive” and the outcome [3] was “inactive”. For the same compound, the outcome [4] was “inactive”, the outcome [5] was “inactive” and the inhibition ([6]; at 0.5 µM, stronger effect = higher value) was -21.8% (inactive). The inhibition ([6]; measured here: combination with BGB IC20, at 0.005 µM) was 5.29%, the inhibition ([6]; measured here: combination with BGB IC40, at 0.005 µM) was 73.1% and the inhibition [6, 18] was 2.38%. For the same compound, the inhibition ([6]; measured here: combination with cisplatin, at 0.5 µM, stronger effect = higher value) was -17.3%, the inhibition ([6]; measured here: combination with cisplatin, at 5 µM, stronger effect = higher value) was -13.1% and the inhibition ([7]; BGB combo, at 5 µM) was -36.2%. For the same compound, the inhibition ([7]; at 0.5 µM) was -7.93% (inactive), the inhibition ([7]; cisplatin combo, at 5 µM) was -16.1% and the inhibition [7, 19] was -13.1%. It also gave an inhibition [7, 20] of -0.869%, an inhibition ([7]; single agent, at 5 µM) of -23.6% and an inhibition ([8]; BGB IC20 combo, at 0.005 µM) of -16%. The inhibition ([8]; BGB IC40 combo, at 0.005 µM) was -1.32%, the inhibition ([8]; BGB IC40 combo, at 0.05 µM) was -29.5% and the inhibition ([8]; at 0.5 µM) was -11.2% (inactive). The inhibition ([8]; cisplatin combo, at 0.05 µM) was -36.2%, the inhibition ([8]; cisplatin combo, at 0.5 µM) was -7.79% and the inhibition ([8]; cisplatin combo, at 5 µM) was -2.87%. The inhibition ([8]; measured here: 5 uM single agent, at 5 µM) was -12.5%, the inhibition ([9]; at 0.5 µM) was -2.98% (inactive) and the inhibition [9, 18] was -6.72%. For the same compound, the inhibition [9, 21] was -9.39%, the inhibition ([9]; measured here: combination with cisplatin, at 5 µM) was 13.9% and the inhibition ([10]; at 0.5 µM) was -14.3% (inactive). For the same compound, the inhibition ([10]; measured here: with BGB IC20, at 0.5 µM) was -14.3%, the inhibition ([10]; measured here: with BGB IC20, at 5 µM) was -13% and the inhibition ([10]; measured here: with cisplatin IC20, at 0.5 µM) was -20.6%. For the same compound, the inhibition ([10]; measured here: with cisplatin IC20, at 5 µM) was -13.2%, the inhibition ([10]; single agent, at 5 µM) was -13% and the inhibition ([11]; at 0.5 µM) was -23% (inactive). For the same compound, the inhibition ([11]; measured here: combination with BGB at IC20, at 0.5 µM) was -65.5%, the inhibition ([11]; measured here: combination with cisplatin at IC20, at 0.5 µM) was -29.3% and the inhibition ([12]; at 0.5 µM) was 0.83% (inactive). For the same compound, the inhibition ([12]; measured here: combo with BGB at IC20, at 0.5 µM) was -0.76%, the inhibition ([12]; measured here: combo with cisplatin at IC20, at 0.5 µM) was -1.27% and the inhibition ([13]; at 0.5 µM) was -8.13% (inactive). For the same compound, the inhibition ([13]; measured here: inhibition with BGB combination, at 0.05 µM) was 1.38%, the inhibition ([13]; measured here: inhibition with cisplatin combination, at 0.05 µM) was -3.75% and the inhibition ([14]; at 0.5 µM) was -0.47% (inactive). The inhibition ([14]; measured here: BGB combination, at 0.5 µM) was -0.92%, the inhibition ([14]; measured here: BGB combination, at 5 µM) was -0.668% and the inhibition ([14]; measured here: cisplatin combination, at 0.5 µM) was 0.06%. For the same compound, the inhibition ([14]; measured here: cisplatin combination, at 5 µM) was -10.2%, the inhibition ([15]; at 0.5 µM) was 4.2% (inactive) and the inhibition ([15]; cisplatin combination, at 0.5 µM) was 2.02%. For the same compound, the inhibition ([15]; cisplatin combination, at 5 µM) was -20%, the inhibition ([15]; measured here: BGB IC40 combination 0.05 uM, at 0.05 µM) was -15.2% and the inhibition ([15]; single agent, at 5 µM) was 6.8%. For the same compound, the inhibition ([16]; at 0.5 µM) was -7.97% (inactive), the inhibition ([16]; cisplatin combo, at 5 µM) was 3.9% and the inhibition ([16]; measured here: BGB IC40 combination, at 0.05 µM) was -6.21%. The inhibition [16, 21] was -17.4%, the inhibition ([16]; single agent, at 5 µM) was -2.06% and the inhibition ([17]; at 0.5 µM) was -6.46% (inactive). For the same compound, the inhibition [17, 19] was -39.9%, the inhibition [17, 20] was 8.8% and the inhibition ([17]; single agent, at 0.05 µM) was 4.9%. It also gave an inhibition ([17]; single agent, at 5 µM) of -41.7%.
